# Source: PubChem BioAssay
# Active and inactive are the calls of the source. Unless noted, the rule behind the calls is not given here.
# Columns and labels:
# [1] = compound effects on lung adenocarcinoma cell viability – A549, calcein-AM fluorescence, 48 h, basal, profiling panel (AID 1162); conditions: higher = more signal; note: test concentration not given here
# [2] = compound effects on differentiated 3T3-L1 adipocyte viability – cell-based, 3T3-L1 adipocytes, calcein-AM fluorescence, 48 h, basal, profiling panel (AID 1163); conditions: 3T3-L1 adipocytes viability, higher = more signal; note: test concentration not given here
# [3] = compound effects on hepatocellular carcinoma cell viability – HepG2, calcein-AM fluorescence, 48 h, basal, profiling panel (AID 1164); conditions: higher = more signal; note: test concentration not given here
# [4] = compound effects on multiple myeloma cell viability – MM1S, calcein-AM fluorescence, 48 h, basal, profiling panel (AID 1165); conditions: higher = more signal; note: test concentration not given here
# [5] = calcein-AM signal in unstimulated myeloma cells – cell-based, calcein-AM fluorescence, 48 h, PK04 Diversity Set, profiling panel (AID 1166); conditions: RPMI8226 myeloma viability, higher = more signal;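 note: cells grown under basal conditions without added stimulus; test concentration not given here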
# [6] = JC-1 mitochondrial signal, unstimulated HepG2 cells – cell-based, JC-1 fluorescence, 24 h, 100 nL compound, profiling panel (AID 1167); conditions: HepG2 mitochondrial potential, higher = more signal; note: test concentration not given here
# [7] = JC-1 mitochondrial signal, unstimulated adipocytes – cell-based, JC-1 fluorescence, 3T3-L1 adipocytes, 24 h, 100 nL compound, profiling panel (AID 1168); conditions: JC-1 mitochondrial fluorescence, higher = more signal, called active from +8 up or from −8 down; note: test concentration not given here
# [8] = JC-1 mitochondrial signal, unstimulated myeloma cells – cell-based, JC-1 fluorescence, RPMI8226, 24 h, 100 nL compound, profiling panel (AID 1169); conditions: JC-1 mitochondrial potential fluorescence, higher = more signal; note: test concentration not given here
# [9] = JC-1 mitochondrial signal, unstimulated MM1S myeloma – cell-based, JC-1 fluorescence, 24 h, 100 nL compound, profiling panel (AID 1170); conditions: MM1S mitochondrial potential, higher = more signal; note: test concentration not given here
# [10] = resazurin metabolic signal in A549 cells – cell-based, resazurin fluorescence, 24 h, PK04 Diversity Set, profiling panel (AID 1171); conditions: A549 viability, higher = more signal, called active from +8 up or from −8 down; note: test concentration not given here
# [11] = resazurin metabolic signal in HepG2 cells – cell-based, resazurin fluorescence, 24 h, PK04 Diversity Set, profiling panel (AID 1172); conditions: HepG2 viability, higher = more signal; note: test concentration not given here
# [12] = budding yeast growth changes without added modifier – OD600, strain BY4716, 24 h, basal condition, primary screen (AID 1173); conditions: S. cerevisiae BY4716 growth, OD600, 24 h; higher = more signal, called active from +8 up or from −8 down
# [13] = viability profiling in MM1S myeloma cells – cell-based, resazurin fluorescence, basal, 24 h, PK04 Diversity Set, profiling panel (AID 1174); conditions: higher = more signal, called active from +8 up or from −8 down; note: test concentration not given here
# [14] = target: Dihydroorotate dehydrogenase (quinone), mitochondrial (Plasmodium falciparum (isolate 3D7)) (UniProt Q08210); test: inhibition of P. falciparum DHODH – biochemical, C-terminal His tag, absorbance 600 nm, primary screen (AID 1175); conditions: PfDHODH enzyme, DCIP absorbance 600 nm; higher = more signal, called active from +8 up or from −8 down;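 note: recombinant parasite enzyme with a five histidine tag at its C terminus; test concentration not given here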
# [15] = inhibition of PAO1 biofilm formation – strain PAO1, LB-PBS medium, absorbance 600 nm, primary screen (AID 1176); note: test concentration not given here; conditions: P. aeruginosa PAO1 growth/biofilm, A600, 12 h; higher = more signal
# [16] = growth modulation of vineyard yeast isolate – strain RM11-1a, OD600, basal, 24 h, primary screen (AID 1177);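 note: cultures grown under basal conditions with no added stressor; test concentration not given here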; conditions: S. cerevisiae RM11-1a growth, OD600, 24 h; higher = more signal, called active from +8 up or from −8 down
# [17] = growth of efflux-deficient E. coli DRC39 – strain DRC39, OD650, 24 h, E. coli filamentation inducers, primary screen (AID 1178);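 note: growth measured as culture turbidity by optical density at 650 nm; test concentration not given here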; conditions: E. coli DRC39 acrAB, higher = more signal, called active from +8 up or from −8 down
# [18] = growth of efflux-deficient E. coli DRC39 – strain DRC39, OD650, 48 h, E. coli filamentation inducers, primary screen (AID 1179);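 note: screen aims at cell division blockers that make cells filament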; conditions: E. coli DRC39 delta-acrAB growth, higher = more signal, called active from +8 up or from −8 down
# [19] = viability profiling in RPMI8226 myeloma cells – cell-based, resazurin fluorescence, basal, 24 h, PK04 Diversity Set, profiling panel (AID 1180); conditions: higher = more signal;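 note: RPMI8826 multiple myeloma cell line at 5000 cells per well; test concentration not given here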
# [20] = target: E3 ubiquitin-protein ligase XIAP (Homo sapiens) (UniProt P98170); test: small molecules binding XIAP protein – biophysical, small-molecule microarray, fluorescence 635 nm, primary screen (AID 1181); conditions: higher = more signal;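 note: score merges 667 nm emission and signal to noise over triplicate slides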
# Chain of E3 ubiquitin-protein ligase XIAP (Homo sapiens) (P98170 whole entry, looked up): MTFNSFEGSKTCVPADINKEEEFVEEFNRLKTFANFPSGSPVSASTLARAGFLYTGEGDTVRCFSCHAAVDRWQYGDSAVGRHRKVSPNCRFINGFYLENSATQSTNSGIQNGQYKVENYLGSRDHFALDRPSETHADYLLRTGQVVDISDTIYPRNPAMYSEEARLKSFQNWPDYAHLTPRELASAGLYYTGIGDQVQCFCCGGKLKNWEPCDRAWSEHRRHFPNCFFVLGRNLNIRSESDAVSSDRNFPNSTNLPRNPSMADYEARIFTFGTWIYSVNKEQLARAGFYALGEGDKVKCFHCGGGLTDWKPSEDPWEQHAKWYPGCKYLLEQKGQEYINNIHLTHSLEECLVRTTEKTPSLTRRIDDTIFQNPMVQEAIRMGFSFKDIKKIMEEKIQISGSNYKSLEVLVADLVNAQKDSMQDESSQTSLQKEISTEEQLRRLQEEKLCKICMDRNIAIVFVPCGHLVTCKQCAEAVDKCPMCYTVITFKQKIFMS
# Chain of Dihydroorotate dehydrogenase (quinone), mitochondrial (Plasmodium falciparum (isolate 3D7)) (Q08210 whole entry, looked up): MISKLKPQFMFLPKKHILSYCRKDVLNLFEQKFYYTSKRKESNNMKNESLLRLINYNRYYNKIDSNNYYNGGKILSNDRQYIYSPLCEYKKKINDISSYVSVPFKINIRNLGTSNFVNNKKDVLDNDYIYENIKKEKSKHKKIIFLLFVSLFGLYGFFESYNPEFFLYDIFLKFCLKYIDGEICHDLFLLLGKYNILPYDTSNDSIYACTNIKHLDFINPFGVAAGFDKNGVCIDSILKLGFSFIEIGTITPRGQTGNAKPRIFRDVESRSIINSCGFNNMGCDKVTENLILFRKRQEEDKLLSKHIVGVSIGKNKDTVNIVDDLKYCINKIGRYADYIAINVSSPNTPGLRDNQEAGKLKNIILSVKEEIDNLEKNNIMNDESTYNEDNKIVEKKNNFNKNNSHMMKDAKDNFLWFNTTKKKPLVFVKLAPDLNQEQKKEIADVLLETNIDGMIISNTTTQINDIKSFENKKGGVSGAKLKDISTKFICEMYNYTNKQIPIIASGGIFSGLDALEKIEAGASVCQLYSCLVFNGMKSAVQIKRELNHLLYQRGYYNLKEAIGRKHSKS
Structure (SMILES),z-score [1],z-score [2],z-score [3],z-score [4],z-score [5],z-score [6],z-score [7],z-score [8],z-score [9],z-score [10],z-score [11],z-score [12],z-score [13],composite z-score [14],z-score [15],z-score [16],z-score [17],z-score [18],z-score [19],composite z-score [20]
CCCC[C@H]1OB(O)C[C@H]2C1=C(COc1ccccc1)C[C@H]1C(=O)N(Cc3ccccc3)C(=O)[C@H]12,0.358,0.488,-0.429,-1.09,-1.08,0.989,0.241 (inactive),-0.163,-0.446,0.574 (inactive),0.552,-1.91 (inactive),0.804 (inactive),-1.25 (inactive),-0.802 (inactive),-0.0955 (inactive),0.875 (inactive),-0.281 (inactive),0.421,0.0617
CCCNC(=O)[C@@]1(C)c2ccccc2C(=O)N(C(C)C)[C@H]1c1ccc(CO)cc1,-0.23,0.793,-0.13,-0.634,-0.025,0.977,-0.0917 (inactive),0.0976,-0.426,0.788 (inactive),0.241,-0.619 (inactive),0.148 (inactive),-0.44 (inactive),0.332 (inactive),-0.531 (inactive),-0.252 (inactive),-0.516 (inactive),0.0567,-0.0553
COC(=O)[C@@]1(Cc2ccc(F)cc2)[C@H]2c3cc(C(=O)N4CCCC4)n(Cc4ccc(Cl)c(C(F)(F)F)c4)c3C[C@H]2CN1C(=O)c1ccccc1,-0.463,-0.286,-0.452,-0.604,-2.4,1.09,-1.33 (inactive),-0.673,-1.96,-1.53 (inactive),-1.03,1.55 (inactive),-2.02 (inactive),0.0979 (inactive),0.84 (inactive),0.78 (inactive),-0.178 (inactive),0.272 (inactive),-3.32,0.553
C=C(C(=O)CC[C@@H](OC(C)=O)c1ccc(OCCO)cc1)C(C)C,-0.382,-0.0315,0.185,-1.06,0.16,-0.637,-0.191 (inactive),0.0885,0.109,-0.222 (inactive),0.0804,-0.99 (inactive),-0.522 (inactive),-1.51 (inactive),1.48 (inactive),0.156 (inactive),-0.248 (inactive),-0.227 (inactive),-0.271,0.612
COc1ccccc1CN1C(=O)c2ccccc2[C@](Cc2ccccc2I)(C(=O)NC2CC2)[C@@H]1c1ccc(CO)cc1,-0.741,-0.475,-0.468,-0.664,-1.54,1.32,0.424 (inactive),-1.04,-0.508,-0.264 (inactive),-0.246,0.329 (inactive),-0.185 (inactive),0.629 (inactive),0.0714 (inactive),1.66 (inactive),0.127 (inactive),0.877 (inactive),-0.198,0.591
COc1ccc([Si](C)(C)[C@H]2[C@H](CC(=O)N3Cc4ccccc4C[C@H]3CO)O[C@@]3(C(=O)N(Cc4cccc(I)c4)c4ccccc43)[C@@H]2C)cc1,-0.817,0.0894,-0.693,-2.42,-4.12,1.33,0.814 (inactive),-1.06,-0.605,-1.84 (inactive),-0.779,-1.08 (inactive),-2.22 (inactive),-1.01 (inactive),1.13 (inactive),1.55 (inactive),0.517 (inactive),-0.152 (inactive),-1.59,-0.157
C=CCN1Cc2ccccc2C[C@]2(N=C(c3ccc(OCCCO)cc3)O[C@@H]2c2ccccc2)C1=O,-0.584,0.975,-0.676,-3.58,-3.71,0.96,0.101 (inactive),-1.16,-0.762,-2.13 (inactive),-0.677,-1.35 (inactive),-2.24 (inactive),-1.1 (inactive),1.32 (inactive),-0.211 (inactive),1.13 (inactive),1.09 (inactive),-2.07,-0.186
COCC1C2CC[C@H]3C(OCc4ccc(F)cc4C(F)(F)F)OC[C@]4(C)[C@H]3C2=C(CN4C(=O)OC(C)(C)C)[C@H](C)C1COC (stereo not given in full),-0.201,-0.511,0.922,-2.86,-3.14,1.53,-0.453 (inactive),-0.507,-1.42,-0.546 (inactive),-0.422,0.236 (inactive),-0.481 (inactive),-0.908 (inactive),0.383 (inactive),-3.23 (inactive),-0.93 (inactive),0.25 (inactive),0.092,-0.122
